Results filed as inconclusive are left out. Active and inactive are the calls of the source. Calls follow the shape of the dose curve; as a rule, active = well fitted curve in the direction sought with a large enough effect; inconclusive = small, poorly fitted or top-dose-only effect, or another doubt; inactive = no such curve, though single readings can be large; an effect the other way counts as inactive or inconclusive.
Legend:
[1] = molecular target: Rap guanine nucleotide exchange factor 3 (Homo sapiens) (UniProt O95398); experiment: Confirmatory qHTS for agonist of cAMP-regulated guanine nucleotide exchange factor 3 (EPAC1) (AID 1645881);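 also: EPAC1 catalysed release of BODIPY-GDP from Rap1B seen as fluorescence loss; 100% = effect of cAMP agonist control; nearly all actives have a fitted effect of over 75% in size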
Rap guanine nucleotide exchange factor 3 (Homo sapiens), sequence (O95398 whole entry, looked up): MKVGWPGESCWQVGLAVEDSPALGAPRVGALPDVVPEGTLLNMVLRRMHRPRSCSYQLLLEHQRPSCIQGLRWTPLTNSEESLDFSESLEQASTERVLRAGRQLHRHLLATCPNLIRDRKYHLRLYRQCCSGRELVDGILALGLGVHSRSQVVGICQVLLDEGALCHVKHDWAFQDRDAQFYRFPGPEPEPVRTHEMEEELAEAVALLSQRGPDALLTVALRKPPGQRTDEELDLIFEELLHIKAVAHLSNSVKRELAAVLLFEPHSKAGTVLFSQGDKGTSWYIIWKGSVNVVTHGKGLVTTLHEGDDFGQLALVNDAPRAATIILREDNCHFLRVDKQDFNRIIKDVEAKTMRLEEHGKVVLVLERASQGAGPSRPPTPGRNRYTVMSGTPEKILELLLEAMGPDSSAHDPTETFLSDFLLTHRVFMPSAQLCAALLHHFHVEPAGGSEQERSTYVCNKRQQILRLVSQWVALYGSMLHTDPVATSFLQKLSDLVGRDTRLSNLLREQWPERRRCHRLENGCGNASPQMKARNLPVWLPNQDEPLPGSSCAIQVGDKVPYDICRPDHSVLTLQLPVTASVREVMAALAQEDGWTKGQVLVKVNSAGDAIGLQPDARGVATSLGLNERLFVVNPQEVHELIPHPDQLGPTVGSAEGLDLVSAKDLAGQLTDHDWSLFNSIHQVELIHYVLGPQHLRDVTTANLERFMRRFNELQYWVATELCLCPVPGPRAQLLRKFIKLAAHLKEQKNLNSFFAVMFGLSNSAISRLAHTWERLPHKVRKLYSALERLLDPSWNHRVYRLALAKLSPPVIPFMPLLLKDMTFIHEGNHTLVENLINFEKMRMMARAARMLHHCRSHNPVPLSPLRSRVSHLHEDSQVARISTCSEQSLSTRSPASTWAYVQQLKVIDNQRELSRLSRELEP

[2] = molecular target: Rap guanine nucleotide exchange factor 4 (Homo sapiens) (UniProt Q8WZA2); experiment: Confirmatory qHTS for agonist of cAMP-regulated guanine nucleotide exchange factor 4 (EPAC2) (AID 1645884);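 also: nucleotide exchange releases bodipy-GDP from Rap1 and this lowers its fluorescence; % is scaled to controls: 0 for no effect and ±100 for the full control effect; nearly all actives have a fitted effect of over 65% in size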
Rap guanine nucleotide exchange factor 4 (Homo sapiens), sequence (Q8WZA2 whole entry, looked up): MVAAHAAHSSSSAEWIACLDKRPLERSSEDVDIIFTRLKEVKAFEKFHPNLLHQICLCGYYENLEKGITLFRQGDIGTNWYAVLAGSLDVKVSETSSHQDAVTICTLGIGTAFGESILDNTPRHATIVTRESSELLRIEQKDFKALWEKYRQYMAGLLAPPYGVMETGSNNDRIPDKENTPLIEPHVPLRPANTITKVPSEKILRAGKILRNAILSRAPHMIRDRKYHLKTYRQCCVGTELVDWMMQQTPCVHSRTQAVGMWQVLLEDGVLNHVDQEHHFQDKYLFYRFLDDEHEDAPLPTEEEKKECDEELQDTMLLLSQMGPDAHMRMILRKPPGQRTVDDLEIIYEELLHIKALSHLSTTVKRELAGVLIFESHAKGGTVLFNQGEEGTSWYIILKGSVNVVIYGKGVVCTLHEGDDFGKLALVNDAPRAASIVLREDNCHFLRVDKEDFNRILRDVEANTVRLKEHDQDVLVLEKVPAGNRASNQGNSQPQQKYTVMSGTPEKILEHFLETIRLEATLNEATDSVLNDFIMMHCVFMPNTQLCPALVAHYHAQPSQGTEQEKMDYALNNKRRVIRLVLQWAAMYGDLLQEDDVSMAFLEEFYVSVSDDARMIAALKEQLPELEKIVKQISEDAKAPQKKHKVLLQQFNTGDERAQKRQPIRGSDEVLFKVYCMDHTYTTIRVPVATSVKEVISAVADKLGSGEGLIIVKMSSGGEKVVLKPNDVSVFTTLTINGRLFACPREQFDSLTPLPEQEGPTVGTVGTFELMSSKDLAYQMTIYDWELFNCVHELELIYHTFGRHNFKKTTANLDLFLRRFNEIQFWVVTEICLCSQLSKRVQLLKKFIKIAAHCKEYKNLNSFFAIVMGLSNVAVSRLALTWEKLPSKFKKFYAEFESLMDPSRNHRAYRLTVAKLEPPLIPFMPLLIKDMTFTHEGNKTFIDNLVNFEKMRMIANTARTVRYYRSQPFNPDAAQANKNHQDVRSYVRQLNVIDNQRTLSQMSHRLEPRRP

[3] = molecular target: Rap guanine nucleotide exchange factor 4 (Homo sapiens) (UniProt Q8WZA2); experiment: Confirmatory qHTS for antagonist of cAMP-regulated guanine nucleotide exchange factor 4 (EPAC2) (AID 1645885); also: nearly all actives have a fitted effect of over 25% in size; as to activity change, negative = inhibition: % is scaled to controls: 0 for no effect and ±100 for the full control effect
[4] = molecular target: Rap guanine nucleotide exchange factor 3 (Homo sapiens) (UniProt O95398); experiment: Counterscreen qHTS for antagonist of cAMP-regulated guanine nucleotide exchange factor 3 (EPAC1) (AID 1645888);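 also: fluorescence loss as bound BODIPY-GDP is released from Rap1B; % of control where 0% means no effect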
Outline: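 Rap1B–BODIPY-GDP (250 nM) with 50 uM GDP; compounds pin-transferred to 9.74 nM–152 uM final (activator) or from 7.32 nM upwards (inhibitor). Fluorescence Ex/Em 480/540 nm read at 5 and 30 min, then after adding cAMP or buffer, at room temperature.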

CCC(CO)n1c(SCc2cc([N+](=O)[O-])cc3c2OCOC3)nc2ccccc2c1=O (stereo not drawn)
inactive: Potency [1] | activation [2] 10.3% [at 17.1 µM, percent relative to cAMP agonist control] | Potency [3] | activity change, negative = inhibition [4] 19.8% [at 30.8 µM]

C/C(=N\Nc1nc2ccccc2[nH]1)c1cc2ccccc2o1
inactive: Potency [1] | activation [2] 1.22% [at 17.1 µM, percent relative to cAMP agonist control] | Potency [3] | activity change, negative = inhibition [4] -0.654% [at 30.8 µM]

COCCN1C(=O)c2[nH]nc(-c3ccccc3O)c2C1c1ccc(Cl)c(Cl)c1 (stereo not drawn)
inactive: Potency [1] | Potency [2] | Potency [3] | Potency [4]

COc1cc2c(cc1OC)C(c1ccc(Cl)cc1)N(c1ccc(C)c(F)c1)C(=O)C2 (stereo not drawn)
inactive: Potency [1] | Potency [2] | outcome [3] inactive [at 12.7 µM] | Potency [4]

O=C(O)c1ccc(N/N=C/c2ccc(-c3ccccc3Cl)o2)cc1
inactive: Potency [1] | activation [2] 7.2% [at 17.1 µM, percent relative to cAMP agonist control] | Potency [3] | activity change, negative = inhibition [4] 1.4% [at 30.8 µM]

CCn1c(=O)c2sccc2n2c(CCCC(=O)N3CCN(c4cc(Cl)ccc4C)CC3)nnc12
inactive: Potency [1] | Potency [2] | Potency [3] | Potency [4]

O=c1[nH]cc(N=Cc2cc(Cl)cc(Cl)c2O)c(=O)[nH]1
inactive: Potency [1] | Potency [2] | Potency [3] | Potency [4]

CC1=C(C(=O)Nc2ccccc2)C(c2ccc(Cl)cc2)n2c(s/c(=C/c3cccc(OCC(=O)O)c3)c2=O)=N1 (stereo not drawn)
inactive: Potency [1] | activation [2] 3.83% [at 17.1 µM, percent relative to cAMP agonist control] | Potency [3] | activity change, negative = inhibition [4] -3.62% [at 30.8 µM]

Cc1noc(NS(=O)(=O)c2ccc(N/C=C\C(=O)c3cccc4ccccc34)cc2)c1C
inactive: Potency [1] | Potency [2] | Potency [3] | Potency [4]

Cc1ccc(C(=O)N2CCc3cc(CNC(=O)CSc4ccccc4)ccc32)cc1
inactive: Potency [1] | Potency [2] | Potency [3] | Potency [4]

Cc1ccc(C)c(Cn2c(CN(C)Cc3ccccc3)nc3c2c(=O)n(C)c(=O)n3C)c1
inactive: Potency [1] | Potency [2] | Potency [3] | Potency [4]

Cc1cc(O)cc(C)c1NS(=O)(=O)c1ccc2ccccc2c1
inactive: Potency [1] | Potency [2] | Potency [3] | Potency [4]

CC(C)C1COC(c2cccn2Cc2ccccc2Cl)=N1 (stereo not drawn)
inactive: Potency [1] | activation [2] 14.2% [at 17.1 µM, percent relative to cAMP agonist control] | Potency [3] | activity change, negative = inhibition [4] -4.02% [at 30.8 µM]

COc1ccc(NC(=O)CSc2sc3c(O)cc(=O)[nH]c3c2C#N)c(OC)c1
inactive: Potency [1] | activation [2] 3.92% [at 17.1 µM, percent relative to cAMP agonist control] | Potency [3] | activity change, negative = inhibition [4] -13.9% [at 30.8 µM]

Cc1ccn2c(=O)nc(SCC(=O)Nc3ccc4c(c3)OCO4)nc2c1
inactive: Potency [1] | Potency [2] | Potency [3] | Potency [4]

CCOC(=O)C1=CCN(S(=O)(=O)c2ccccc2Cl)C1c1ccc(Cl)c(Cl)c1 (stereo not drawn)
inactive: Potency [1] | activation [2] 4.1% [at 17.1 µM, percent relative to cAMP agonist control] | Potency [3] | activity change, negative = inhibition [4] -3.01% [at 30.8 µM]

O=C1C=C(NS(=O)(=O)c2ccccc2)C(=O)c2ccccc21
inactive: Potency [1] | Potency [2] | Potency [3] | Potency [4]

CCCOc1ccc(/C=C2/C(=O)ON=C2C)cc1Cl
inactive: Potency [1] | Potency [2] | Potency [3] | Potency [4]

CCOC(=O)c1c(C)oc2nc(C)nc(N(C)Cc3ccccc3)c12
inactive: Potency [1] | Potency [2] | outcome [3] inactive [at 12.7 µM] | Potency [4]

CCc1nc2c(OCCC3CCCCC3)cccn2c1N(C)C(=O)c1ccc(C)cc1
inactive: Potency [1] | Potency [2] | Potency [3] | Potency [4]

Cc1cccc(Cn2c(COc3ccccc3)nc3ccccc32)c1
inactive: Potency [1] | Potency [2] | Potency [3] | Potency [4]

CC(C)CC(NS(=O)(=O)OCC(Cl)(Cl)Cl)c1ccccc1 (stereo not drawn)
inactive: Potency [1] | activation [2] 5.17% [at 17.1 µM, percent relative to cAMP agonist control] | Potency [3] | activity change, negative = inhibition [4] -22.9% [at 30.8 µM]

CCCS(=O)(=O)c1c(S(=O)(=O)CCC)c2cnccn2c1C(=O)c1ccc(CC)cc1
inactive: Potency [1] | activation [2] 12.5% [at 17.1 µM, percent relative to cAMP agonist control] | Potency [3] | activity change, negative = inhibition [4] -2.89% [at 30.8 µM]

Cc1ccc(C(C)C)c(OCC(=O)NCC2(N3CCOCC3)CCCCC2)c1
inactive: Potency [1] | Potency [2] | Potency [3] | Potency [4]

COc1ccccc1-c1nnc(SCC(=O)c2ccc(C3CCCCC3)cc2)n1Cc1ccco1
inactive: Potency [1] | Potency [2] | Potency [3] | Potency [4]

Cc1ccc(-c2nc3c(c(=O)[nH]c(=O)n3Cc3ccccc3)n2C)o1
inactive: Potency [1] | Potency [2] | Potency [3] | Potency [4]

Cc1cccc(-n2ccnc2SCC(=O)Nc2ccc(F)cc2F)c1C
inactive: Potency [1] | Potency [2] | Potency [3] | Potency [4]

From PubChem BioAssay (NCATS)
